The nature of test [1]: reducers of endogenous Her2 protein level, primary screen, SKBR3 breast tumor cells, AlphaScreen, ATP viability (AID 461;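 active = Her2 level under about 52% in both replicate screens, with viability over 70% of control, limit read from the data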;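 for Her2 level: lower value means less Her2 protein in the cells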;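 for viability: percent of carrier control wells set as 100% viability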). To be noted: 18-24 h, measured here: SKBR3 viability, ATP luminescence, at 10 µM.
In test [2] the target is Receptor tyrosine-protein kinase erbB-2 (Homo sapiens) (UniProt P04626). The test is described as above. To be noted: 18-24 h, at 10 µM, stronger effect = lower value.
Test [3] can be described thus: SK-BR-3 cell growth inhibitors, pilot screen, 24 h, human (AID 572;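 active = viability at or below 10% of carrier control in both of two separate runs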;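 note: compound exposure lasted between 18 and 24 h rather than exactly 24 h; 100% = carrier-treated control wells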). To be noted: SK-BR-3 viability, CellTiter-Glo luminescence, at 10 µM, stronger effect = lower value.
The nature of test [4]: HUVEC growth inhibition – cell-based, human, primary screen (AID 575;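 active = viability at or below 30% in both replicate assays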;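 note: 100% = median of untreated cell wells with 0.1% DMSO on each plate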). To be noted: HUVEC proliferation, CellTiter-Glo luminescence, 72 h; at 10 µM; stronger effect = lower value.
Test [5] can be described thus: growth inhibitors of H69AR lung tumor, primary screen, human, duplicate replicates (AID 580;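 active = viability at or under a set limit in both replicates, limit being median viability minus 3 SD, cut at about 48% in these data, passing the limit was not always enough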;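 note: 100% = mean luminescence of untreated wells and 0% = no signal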). To be noted: H69AR lung tumor cells viability, ATP luminescence, 72 h; at 10 µM; stronger effect = lower value.
Test [6] is described as follows: reversal of MRP1-mediated doxorubicin resistance, pilot screen, H69AR cells, doxorubicin co-treatment (AID 601;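 active = viability loss from added drug above about 55%, and viability with drug at most 40%, in both replicates, limit read from the data, passing the limit was not always enough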). To be noted: CellTiter-Glo, 72 h, at 10 µM; for differential viability (reversal): stronger effect = higher value.
The nature of test [7]: 384-well plate pilot, post-Golgi transport modulator project, inhibition of yeast transport mutant growth (AID 636; in the data active = inhibition above about 31%). To be noted: absorbance 615 nm, about 18 h, stronger effect = higher value.
Test [8] in a line: growth suppression of yeast trafficking mutant, preliminary HTS, modulators of trafficking downstream of Golgi apparatus project, 1536-format plate, OD 615 nm (AID 637; in the data active = inhibition above about 30%). To be noted: yeast transport mutant growth, absorbance 615 nm, 18 h; stronger effect = higher value.
The nature of test [9]: OD615 S. cerevisiae growth inhibition, permissive medium, pilot counter-assay, permissive growth control for S. cerevisiae lifespan shortening project (AID 705;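 active = growth inhibition above 25% in both replicates, a cutoff set 3 SD above the mean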). To be noted: OD615, 24 h, at 10 µM, stronger effect = higher value.
Test [10] is described as follows: Restrictive medium S. cerevisiae growth inhibition, OD615, pilot screen of yeast lifespan reduction project, restrictive growth control (AID 706;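 active = growth inhibition above a set limit, 3 SD over mean compound inhibition, in both replicates, cut at about 43% in these data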;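 note: modified DeaD lifespan yeast strain shifted to restrictive glucose medium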). To be noted: OD615, 48 h, at 10 µM, stronger effect = higher value.
Test [11] in a line: viability gain of MRP-1-high H69AR cells under doxorubicin, pilot screen, MRP-1 activator project, CellTiter-Glo, duplicate (AID 807;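 active = viability increase at or above a cutoff of the median across tested compounds plus 3 SD, cut at about 8.5% in these data, passing the limit was not always enough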;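 note: compound pretreatment 18-22 h then 72 h combined with doxorubicin; 0% = doxorubicin alone and 100% = vehicle without doxorubicin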). To be noted: H69AR viability with doxorubicin, CellTiter-Glo luminescence; at 10 µM; stronger effect = higher value.
The nature of test [12]: growth suppression of beta-catenin knockout HCT116, pilot screen, human colon tumor cells (AID 823).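 Note: 0% = wells killed by 20 µM Hyamine and 100% = untreated DMSO cell wells.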 To be noted: CellTiter-Glo, 60 h, at 10 µM, stronger effect = lower value.
Test [13] in a line: growth suppression of PTEN-deleted HCT116, pilot screen, cell-based, HCT116 clonal line, CellTiter-Glo (AID 824;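 active = viability at or below 27.92% in each of two runs, the all-compound median minus 4 SD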;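 note: 0% = 20 µM Hyamine control and 100% = vehicle cell control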). To be noted: 60 h, at 10 µM, stronger effect = lower value.
Test [14] in a line: inhibitors of the yeast RAM network, pilot screen, dse1pr::URA3 reporter, 5-FOA selection (AID 869;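 active = inhibition over a set limit, the all-compound mean plus 3 SD, in both replicate runs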;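 note: 0% = DMSO wells with no growth and 100% = 10 µM 1-NA-PP1 with full growth; RAM network block rescues cells from 5-FOA so hits raise OD615 growth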). To be noted: S. cerevisiae dse1pr::URA3 5-FOA growth, OD615, 2 d; at 10 µM; stronger effect = higher value; strain carries analog-sensitive mutant Cbk1 kinase.
A short description of test [15]: RAM signaling pathway blockade in yeast – S. cerevisiae, Pdr1DBD-CYC8 efflux-inhibited sensitized strain, primary screen (AID 1298;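 active = RAM network inhibition above 8.4% in each of two replicates, 3 SD over the compound average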;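 note: 0% = DMSO untreated cells without growth and 100% = 10 µM 1-NA-PP1 full growth; higher means more yeast growth rescued from 5-FOA killing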). To be noted: S. cerevisiae cbk1-as DSE1-URA3 strain, 5-FOA growth OD615, 2 d; at 50 µM; stronger effect = higher value.
[16] abbreviates: H69AR cells + 2 uM doxorubicin, measured here: viability with 2 uM doxorubicin, stronger effect = lower value.
Where [17] appears, read: H69AR cells, compound alone cytotoxicity.

The structures appear in SMILES notation. Inconclusive results are not listed. Active and inactive are the calls of the source.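 Rule for the calls, unless noted: active = cell viability at or below a set limit in both duplicate runs, the limit being the all-compound median minus 4 SD (cut at about 23% in these data, passing the limit was not always enough); inconclusive = no clear call, values can overlap the other calls; inactive = the rest.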

Sequence of Receptor tyrosine-protein kinase erbB-2 (Homo sapiens) (P04626 whole entry, looked up): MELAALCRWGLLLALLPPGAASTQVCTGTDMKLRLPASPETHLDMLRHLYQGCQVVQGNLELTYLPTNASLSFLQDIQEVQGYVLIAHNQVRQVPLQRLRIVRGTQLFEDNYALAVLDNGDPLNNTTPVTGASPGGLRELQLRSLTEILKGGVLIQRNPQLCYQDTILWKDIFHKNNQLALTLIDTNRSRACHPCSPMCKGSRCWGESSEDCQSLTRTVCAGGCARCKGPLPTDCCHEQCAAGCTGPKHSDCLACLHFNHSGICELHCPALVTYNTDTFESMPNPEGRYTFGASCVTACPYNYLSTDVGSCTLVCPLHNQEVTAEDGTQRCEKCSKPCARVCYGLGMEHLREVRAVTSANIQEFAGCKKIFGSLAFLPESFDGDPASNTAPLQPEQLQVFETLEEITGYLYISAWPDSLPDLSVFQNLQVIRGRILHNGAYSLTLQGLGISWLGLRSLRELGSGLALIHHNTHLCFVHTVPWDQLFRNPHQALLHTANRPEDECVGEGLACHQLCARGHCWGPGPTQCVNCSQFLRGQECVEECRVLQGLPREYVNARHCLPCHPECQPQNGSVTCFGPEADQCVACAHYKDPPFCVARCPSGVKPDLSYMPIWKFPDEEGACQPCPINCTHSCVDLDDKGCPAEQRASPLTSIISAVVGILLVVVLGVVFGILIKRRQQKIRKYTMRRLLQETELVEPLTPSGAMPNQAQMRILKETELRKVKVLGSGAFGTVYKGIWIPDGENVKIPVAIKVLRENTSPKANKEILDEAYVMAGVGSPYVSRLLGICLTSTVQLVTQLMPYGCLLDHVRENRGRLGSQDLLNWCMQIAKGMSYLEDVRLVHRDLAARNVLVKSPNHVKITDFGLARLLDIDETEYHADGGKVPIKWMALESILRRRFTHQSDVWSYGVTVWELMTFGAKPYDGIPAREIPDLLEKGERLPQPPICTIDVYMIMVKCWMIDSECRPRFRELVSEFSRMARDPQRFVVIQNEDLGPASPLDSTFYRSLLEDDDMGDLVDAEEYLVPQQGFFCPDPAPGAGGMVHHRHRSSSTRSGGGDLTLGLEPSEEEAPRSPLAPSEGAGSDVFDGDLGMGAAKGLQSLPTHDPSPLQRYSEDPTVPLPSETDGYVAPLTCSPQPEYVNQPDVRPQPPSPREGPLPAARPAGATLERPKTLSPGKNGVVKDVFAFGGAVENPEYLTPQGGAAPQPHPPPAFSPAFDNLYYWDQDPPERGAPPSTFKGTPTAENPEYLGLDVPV

As for `N#Cc1nc(COc2ccccc2Cl)oc1N1CCCCCC1`, the viability in [1] was 96.5%; in [3], 96.5% (inactive); in test [4], 79.6% (inactive); in test [5], 93.1% (inactive); in [6] (setting [16]), 96.9%; in test [6] (setting [17]) it was 93.1%. The viability was 98.7% (inactive) in test [12] and 87.5% (inactive) in test [13]. Further, the Her2 level in test [2] was 104% (inactive). Besides, in test [6] (H69AR cells + 2 uM doxorubicin), the differential viability (reversal) was -3.75% (inactive). Also, the inhibition in [7] was -3.6% (inactive); in test [8], -3.17% (inactive); in test [14] it was 2.3% (inactive). For the same molecule, the growth inhibition in [9] was 7.94% (inactive); in [10] it was 6.52% (inactive). In addition, the viability increase in test [11] was 2.96% (inactive). The RAM network inhibition in test [15] is 5.67% (inactive).
On to `CCN(CCCNS(=O)(=O)c1ccc2c(c1)oc(=O)n2C)c1cccc(C)c1`, for which the viability is 88% in test [1]; 88% (inactive) in [3]; 106% (inactive) in test [4]; 90.1% (inactive) in test [5]; 84.5% in test [6] (setting [16]); 90.1% in test [6] (setting [17]). Also, the viability in [12] is 87.2% (inactive); in [13], 89.5% (inactive). The Her2 level in test [2] is 100% (inactive). Further, the differential viability (reversal) in test [6] (H69AR cells + 2 uM doxorubicin) is 5.6% (inactive). The inhibition was -0.38% (inactive) in [7], 1.33% (inactive) in [8] and 0.695% (inactive) in test [14]. The figures for the growth inhibition in test [9] and in test [10] were -12% (inactive) and -10.2% (inactive), respectively. Besides, the viability increase in test [11] was -3.21% (inactive). In addition, the RAM network inhibition in test [15] is 7.59% (inactive).
As to `COc1cccc(-c2nnc(NC(C)=O)o2)c1`, the viability was 93.5% in test [1]; 93.5% (inactive) in test [3]; 103% (inactive) in test [4]; 98.8% (inactive) in [5]; 91.6% in [6] (setting [16]); 98.8% in test [6] (setting [17]). Moreover, the figures for the viability in test [12] and in [13] were 101% (inactive) and 105% (inactive), respectively. Besides, the Her2 level in test [2] was 99.5% (inactive). Besides, in test [6] (H69AR cells + 2 uM doxorubicin), the differential viability (reversal) was 7.19% (inactive). Moreover, the inhibition in test [7] is -5.47% (inactive); in test [8] it was -4.33% (inactive); in test [14], 1.76% (inactive). In addition, the growth inhibition in [9] is -0.545% (inactive); in test [10], 1.75% (inactive). Besides, the viability increase in [11] is -1% (inactive). Also, the RAM network inhibition in [15] is 1.45% (inactive).
Take `C=CCNC(=O)CSc1nc2sc(C)c(C)c2c(=O)[nH]1`: the viability in test [1] was 96.5%; in test [3] it was 96.5% (inactive); in test [4], 90.1% (inactive); in [5], 78.2% (inactive); in test [6] (setting [16]), 85.7%; in test [6] (setting [17]), 78.2%. The viability was 110% (inactive) in test [12] and 97.1% (inactive) in test [13]. The Her2 level in test [2] was 95.5% (inactive). For the same molecule, the differential viability (reversal) in test [6] (H69AR cells + 2 uM doxorubicin) was -7.53% (inactive). The inhibition is -3.33% (inactive) in test [7], 1% (inactive) in test [8] and 3.06% (inactive) in test [14]. Moreover, the results for the growth inhibition in test [9] and in [10] were -10.2% (inactive) and -4.47% (inactive), respectively. Moreover, the viability increase in test [11] is -1.02% (inactive). In [15], the RAM network inhibition was 5.1% (inactive).
On to `COc1cccc(C2=NOC(C(=O)N3CCN(c4ccccc4)CC3)C2)c1OC` (stereo not given), for which the viability in [1] is 104%; in test [3], 104% (inactive); in test [4], 95.9% (inactive); in test [5], 86.5% (inactive); in test [6] (setting [16]) it was 98.5%; in test [6] (setting [17]), 86.5%. Besides, the viability in test [12] is 93.6% (inactive); in test [13], 96.5% (inactive). Besides, in test [2], the Her2 level is 97.5% (inactive). Moreover, the differential viability (reversal) in test [6] (H69AR cells + 2 uM doxorubicin) is -12% (inactive). The inhibition in test [7] is -6.13% (inactive); in test [8], 0% (inactive); in [14], -0.58% (inactive). Further, the values for the growth inhibition in [9] and in test [10] were -7.02% (inactive) and -5.35% (inactive), respectively. In addition, in test [11], the viability increase is 2.2% (inactive). The RAM network inhibition in test [15] was 1% (inactive).
For the molecule `CC(CCC(=O)Nc1nncs1)C(=O)O` (stereo not given), the viability was 124% in [1]; 124% (inactive) in test [3]; 101% (inactive) in test [4]; 85.9% (inactive) in [5]; 86.6% in test [6] (setting [16]); 85.9% in test [6] (setting [17]). For the same molecule, the viability in [12] is 108% (inactive); in test [13] it was 95.9% (inactive). Besides, in [2], the Her2 level is 110% (inactive). In [6] (H69AR cells + 2 uM doxorubicin), the differential viability (reversal) is -0.74% (inactive). Also, the inhibition in [7] was -3.2% (inactive); in [8], 8.33% (inactive); in [14] it was 0.135% (inactive). Also, the results for the growth inhibition in test [9] and in [10] were -8.12% (inactive) and -5.29% (inactive), respectively. Besides, in [11], the viability increase was 0.04% (inactive). Further, the RAM network inhibition in test [15] is -0.05% (inactive).
In the case of `COC(=O)Cn1ncc2c(C)n(Cc3ccccc3)c(C)c2c1=O`, the viability in test [1] was 122%; in test [3], 122% (inactive); in test [4] it was 107% (inactive); in [5], 96% (inactive); in test [6] (setting [16]), 88.9%; in test [6] (setting [17]), 96%. Moreover, the figures for the viability in test [12] and in [13] were 100% (inactive) and 96.7% (inactive), respectively. The Her2 level in test [2] was 112% (inactive). Moreover, in [6] (H69AR cells + 2 uM doxorubicin), the differential viability (reversal) is 7.04% (inactive). The results for the inhibition in test [7], in test [8] and in test [14] were -3.73% (inactive), 2% (inactive) and 0.365% (inactive), respectively. The growth inhibition in test [9] is -7.07% (inactive); in [10] it was -6.09% (inactive). In addition, the viability increase in test [11] is 2.78% (inactive). Besides, the RAM network inhibition in test [15] was 2.88% (inactive).
Turning to `CCOC(=O)c1ccc(NC(=O)CC2SC(=NC)N(C)C2=O)cc1` (stereo not given), the viability in test [1] was 107%; in [3], 107% (inactive); in [4], 110% (inactive); in [5], 105% (inactive); in test [6] (setting [16]), 88.7%; in [6] (setting [17]) it was 105%. The viability in test [12] was 101% (inactive); in test [13], 97.8% (inactive). Besides, in [2], the Her2 level is 88.5% (inactive). For the same molecule, the differential viability (reversal) in test [6] (H69AR cells + 2 uM doxorubicin) was 16.6% (inactive). Moreover, the figures for the inhibition in test [7], in test [8] and in test [14] were -3.03% (inactive), -1.9% (inactive) and 2.03% (inactive), respectively. Also, the growth inhibition was 6.34% (inactive) in [9] and 11.4% (inactive) in test [10]. In addition, the viability increase in test [11] was -0.46% (inactive). Moreover, in [15], the RAM network inhibition is 2.16% (inactive).
For `COc1ccccc1N(CC(=O)NCc1ccccn1)S(C)(=O)=O`, the viability in [1] is 126%; in test [3], 126% (inactive); in test [4], 89.2% (inactive); in test [5], 95.7% (inactive); in test [6] (setting [16]), 91.6%; in test [6] (setting [17]) it was 95.7%. In addition, the viability in [12] was 97.3% (inactive); in [13] it was 91.5% (inactive). In addition, the Her2 level in test [2] is 105% (inactive). Further, the differential viability (reversal) in [6] (H69AR cells + 2 uM doxorubicin) was 4.02% (inactive). The inhibition was -1.3% (inactive) in test [7], -1.17% (inactive) in [8] and 0.815% (inactive) in test [14]. The growth inhibition in [9] was -1.19% (inactive); in test [10], -24.7% (inactive). The viability increase in test [11] is -3.02% (inactive). Further, the RAM network inhibition in test [15] is 4.8% (inactive).
As to `CCCNc1nc(N2CCOCC2)nc(N2CCOCC2)n1`, the viability in [1] was 97.5%; in test [3], 97.5% (inactive); in test [4], 109% (inactive); in [5], 90.5% (inactive); in [6] (setting [16]), 93.9%; in test [6] (setting [17]), 90.5%. For the same molecule, the viability in test [12] was 92.8% (inactive); in test [13], 102% (inactive). In addition, in test [2], the Her2 level was 110% (inactive). In addition, the differential viability (reversal) in test [6] (H69AR cells + 2 uM doxorubicin) was -3.39% (inactive). The inhibition in test [7] was -0.52% (inactive); in test [8] it was -7.38% (inactive); in test [14], 1.26% (inactive). Also, the growth inhibition in test [9] is -4.61% (inactive); in [10], 2.38% (inactive). For the same molecule, the viability increase in test [11] was -0.12% (inactive). In [15], the RAM network inhibition was 2.19% (inactive).

For the origin of these results see PubChem BioAssay.
